“And” between values parts separate entries of the source, which are not always exact repeats. Identical values can stand only once. Results filed as inconclusive are left out. The source holds several records for some structures; these can differ, active in one and inactive in another. The source made the active and inactive calls. Unless noted, calls follow the shape of the dose curve; as a rule, active = well fitted curve in the direction sought with a large enough effect in the repeat runs; inconclusive = weak or mixed curves; inactive = no such curve, though single readings can be large; an effect the other way counts as inactive or inconclusive.
What was measured:
[1] = target: Retinoic acid receptor RXR-alpha (Homo sapiens) (UniProt P19793); test: qHTS assay to identify small molecule agonists of the RXR signaling pathway (AID 1159527; calls by dose curve; also: nearly all actives have a fitted effect of over 35% in size; also: potency is read from the fitted curve at half-maximal effect)
Sequence of Retinoic acid receptor RXR-alpha (Homo sapiens) (P19793 whole entry, looked up): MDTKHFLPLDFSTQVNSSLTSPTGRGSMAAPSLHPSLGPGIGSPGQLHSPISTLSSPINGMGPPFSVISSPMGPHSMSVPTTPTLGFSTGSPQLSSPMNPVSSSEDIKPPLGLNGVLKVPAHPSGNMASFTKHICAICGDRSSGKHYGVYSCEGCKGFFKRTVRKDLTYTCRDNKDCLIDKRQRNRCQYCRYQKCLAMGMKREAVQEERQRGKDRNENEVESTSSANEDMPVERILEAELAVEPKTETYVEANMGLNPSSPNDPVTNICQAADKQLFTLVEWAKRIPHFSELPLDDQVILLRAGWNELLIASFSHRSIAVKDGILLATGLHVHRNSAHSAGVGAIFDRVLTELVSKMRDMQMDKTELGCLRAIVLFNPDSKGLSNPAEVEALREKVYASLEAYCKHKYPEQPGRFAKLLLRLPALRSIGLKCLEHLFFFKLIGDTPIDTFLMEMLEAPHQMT
Method in brief: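 Reporter activation is measured as beta-lactamase activity via FRET substrate cleavage (emission 460/530 nm) in HEK 293T cells expressing an RXR-alpha-driven bla construct, following 16 hr compound exposure at 37 C.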

[2] = qHTS assay to identify small molecule agonists of the RXR signaling pathway - cell viability counter screen (AID 1159529); also: nearly all actives have a fitted effect of over 50% in size; also: potency is read from the fitted curve at half-maximal effect
Method in brief: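 Tox21 10K compounds were tested for cytotoxicity against GeneBLAzer RXR-alpha HEK 293T cells grown in 2% charcoal-stripped FBS. Exposure lasted 16 hr at 37 C, 5% CO2; viability read by CellTiter-Glo luminescence.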

[3] = qHTS assay to identify small molecule antagonists of the retinoic acid receptor (RAR) signaling pathway (AID 1159552; also: nearly all actives have a fitted effect of over 50% in size)
Method in brief: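 Overnight-plated C3RL4 reporter cells get compound, then retinol to 1 uM final; plates sit 6 hr at 37 C, 5% CO2. A luciferase reagent is added and light output recorded after 30 min at room temperature.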

[4] = qHTS assay to identify small molecule agonists of the retinoic acid receptor (RAR) signaling pathway (AID 1159553); conditions: C3RL4 RARE luciferase reporter, agonist, 6 h; activation: at 73.3 µM (top of the series) unless noted; also: potency is read from the fitted curve at half-maximal effect
Method in brief: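 RARE-luc C3RL4 cells; overnight attachment 37 C/5% CO2; compound (DMSO) 6 hr; luciferase reagent, 30 min RT; luminescence read-out.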

[5] = qHTS assay to identify small molecule antagonists of the retinoid acid receptor (RAR) signaling pathway - cell viability counter screen (AID 1159551); also: nearly all actives have a fitted effect of over 35% in size
Method in brief: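 C3RL4 RARE-luciferase line; cpds + retinol 1 uM final, 6 h, 37 C/5% CO2; CellTiter-Glo ATP luminescence, 30 min RT.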

[6] = qHTS assay to identify small molecule antagonists of the estrogen related receptor (ERR) signaling pathway - cell viability counter screen (AID 1224818)
Method in brief: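 Fluorescence from CellTiter-Fluor, read 30 min after reagent addition at 37 C, measured viability of ERR cells exposed to compounds for 17.5 h. Cells had settled 6 h before dosing.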

[7] = qHTS assay to identify small molecule antagonists of the estrogen related receptor signaling pathway with the pleiotropic PPARgamma coactivator (PGC) cell viability counter screen (AID 1224822)
Method in brief: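 Fluorescence read-out of CellTiter-Fluor after 30 min at 37 C; PGC/ERR cells, 2,000 per well, had been exposed to DMSO-dissolved compounds for 17.5 h following a 6 h pre-incubation.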

[8] = qHTS assay to identify small molecule antagonists of the estrogen related receptor (ERR) signaling pathway (AID 1224819; also: potency is read from the fitted curve at half-maximal effect; nearly all actives have a fitted effect of over 50% in size)
Method in brief: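 Luminescence readout (One-Glo, 30 min, RT) of ERR cell line after 18 h compound exposure at 37 C; cells seeded 2,000/well, pre-incubated 6 h, compounds pinned from DMSO stocks.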

[9] = qHTS assay to identify small molecule agonists of the estrogen related receptor (ERR) signaling pathway (AID 1224820)
Method in brief: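 An ERR cell line provided by NTP was seeded at 2,000 cells per well and allowed to settle for 6 h before compounds in DMSO were added. After 18 h at 37 C, luciferase activity was measured by One-Glo luminescence.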

[10] = test system: estrogen-related receptor alpha (ERRalpha) with PGC-1alpha coactivator, human; test: qHTS assay to identify small molecule antagonists of the estrogen related receptor signaling pathway with the pleiotropic PPARgamma coactivator (PGC) (AID 1224821; calls by dose curve; also: potency is read from the fitted curve at half-maximal effect; nearly all actives have a fitted effect of over 50% in size)
Method in brief: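 A PGC/ERR cell line supplied by NTP is seeded, allowed 6 h at 37 C, and treated with test compounds in DMSO for 18 h. Signal is then measured as luciferase luminescence using One-Glo.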

Measured: Potency

CNC(=O)N(C)c1nnc(C(C)(C)C)s1
inactive: [1] | [2] | [3] | [4]

CC(C)c1ccc(CO)cc1
inactive: [1] | [2] | [3] | [4]

CC(O)CCO (centres undefined)
inactive: [1] | [2] | [3] | [4]

Nc1c(Cl)cc([N+](=O)[O-])cc1Cl
inactive: [1] | [2] | [3] | [4]

CCCCNC(=O)n1c(NC(=O)OC)nc2ccccc21
active: [4] 13.6 µM
inactive: [1] | [2] | [5] | [3]

Brc1ccc(Oc2cc(Br)c(Br)cc2Br)c(Br)c1
active: [2] 17.4 µM
inactive: [1] | [5] | [3] | [4]

CCOP(=S)(OCC)O/N=C(\C#N)c1ccccc1
inactive: [1] | [2] | [5] | [3] | [4]

O=C1C=CC(=O)C=C1
inactive: [1] | [2] | [5] | [6] | [7]

c1ccc(N=Nc2ccccc2)cc1
inactive: [1] | [2] | [5] | [3] | [4]

O=C(O)CC[N+](=O)[O-]
not listed: [8] | [9] | [10]
inactive: all other assays above

O=C(CCl)c1ccccc1
inactive: [1] | [2] | [5] | [3] | [4]

NC(=S)Nc1ccccc1
25 µM (active) and inactive: [2]
inactive: [1] | [5] | [3] | [4]

Cc1cc(C)cc(C)c1
inactive: [1] | [2] | [3] | [4]

CC(C)N(C(=O)SCC(Cl)=C(Cl)Cl)C(C)C
inactive: [1] | [2] | [5] | [3] | [4]

CCCCCCOC(=O)c1ccccc1C(=O)OCCCCCC
inactive: [1] | [2] | [5] | [3] | [4]

COP(=S)(OC)Oc1ccc([N+](=O)[O-])cc1
inactive: [1] | [2] | [5] | [3] | [4]

Cc1ccc2c(c1N)C(=O)c1ccccc1C2=O
active: [4] 1.7 µM and 1.93 µM
inactive: [1] | [2] | [3]

C=CCc1ccc2c(c1)OCO2
inactive: [1] | [2] | [3] | [4]

N#Cc1cc(Br)c(O)c(Br)c1
active: [2] 11 µM and 13.3 µM
inactive: [1] | [5] | [3] | [4]

CN(C)c1ccc(C(=O)c2ccc(N(C)C)cc2)cc1
active: [4] 1.21 µM and 1.22 µM
inactive: [1] | [2] | [3]

CCCCC(CC)COC(=O)c1ccc(C(=O)OCC(CC)CCCC)c(C(=O)OCC(CC)CCCC)c1 (centres undefined)
inactive: [1] | [2] | [5] | [3] | [4]

S=C1NCCN1
inactive: [1] | [2] | [3] | [4]

CCCCCCCCOC(=O)c1ccccc1C(=O)OCCCCCCCC
inactive: [1] | [2] | [3] | [4]

Nc1ccncc1
inactive: [1] | [2] | [5] | [6] | [7]

CCCCCCCCCCCOC(=O)c1ccccc1C(=O)OCCCCCCCCCCC
inactive: [1] | [2] | [3] | [4]

N#CC(Br)Br
inactive: [1] | [2] | [3] | [4]

CC(C)NC(C)C
inactive: [1] | [2] | [3] | [4]

ClC1C(Cl)C(Cl)C(Cl)C(Cl)C1Cl (centres undefined)
inactive: [1] | [5] | [3] | [4]
inactive and 43.6 µM (active): [2]

CC(C)C(=O)OCC(C)(C)C(OC(=O)C(C)C)C(C)C (centres undefined)
inactive: [1] | [2] | [3] | [4]

CCN(CC)C(=O)/C(Cl)=C(\C)OP(=O)(OC)OC
inactive: [1] | [2] | [3] | [4]

C1=Cc2cccc3cccc1c23
inactive: [1] | [2] | [3] | [4]

C=C(C)[C@H]1Cc2c(ccc3c2O[C@@H]2COc4cc(OC)c(OC)cc4[C@@H]2C3=O)O1
active: [8] 0.081 µM | [10] 0.0361 µM
inactive: [2] | [4] | [9]

O=[N+]([O-])c1c(Cl)c(Cl)c(Cl)c(Cl)c1Cl
6.89 µM (active) and inactive: [1]
inactive: [2] | [3] | [4]

CCCCCCCCC(=O)NCc1ccc(O)c(OC)c1
inactive: [2] | [5] | [3]

Oc1c(Cl)c(Cl)c(Cl)c(Cl)c1Cl
inactive: [2] | [3] | [4]

C[C@]12CCC(=O)C(O)=C1CC[C@@H]1[C@@H]2CC[C@]2(C)C(=O)CC[C@@H]12
inactive: [1] | [5]

O=c1oc2ccccc2c(O)c1C(CC(O)c1ccc(-c2ccc(Br)cc2)cc1)c1ccccc1 (centres undefined)
inactive: [5]

Reference: PubChem BioAssay (Tox21)
